Molecules are shown by their SMILES. Results filed as inconclusive are left out. Calls of active or inactive are those of the source. Unless noted, calls follow the shape of the dose curve; as a rule, active = well fitted curve in the direction sought with a large enough effect in the repeat runs; inconclusive = weak or mixed curves; inactive = no such curve, though single readings can be large; an effect the other way counts as inactive or inconclusive.

The nature of assay [1]: qHTS RealTime-Glo MT Cell Viability Assay in HEK293 cells - 0 hour (AID 1224880). Also: top concentration of the series differs between compounds; nearly all actives have a fitted effect of over 45% in size. An outline of the steps: (§1)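 Kinetic, non-lysing viability readout. Seed HEK293 (600/well) with reagent, incubate 5 h at 37 C/5% CO2, pin 23 nL compound in DMSO, incubate at 37 C, read luminescence at 0, 8, 16, 24, 32, 40 h.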
Assay [2] is described as follows: A CellTox Green Cytotoxicity Assay to monitor cytotoxicity in HEK293 cells - 32 hour (AID 1224881). Also: nearly all actives have a fitted effect of over 40% in size. An outline of the steps: (§2)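 Real-time, in one plate: 600 HEK293 cells/well with dead-cell DNA dye, pinned compound after 5 h, 37 C incubation over 40 h; viable cells give no appreciable fluorescence.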
Assay [3] can be described thus: A CellTox Green Cytotoxicity Assay to monitor cytotoxicity in HepG2 cells - 0 hour (AID 1224882). Also: nearly all actives have a fitted effect of over 35% in size. An outline of the steps: (§3)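 Cytotoxicity was tracked as dead-cell DNA fluorescence in HepG2 cells treated with test compounds at 37 C; each time-point value comes from one kinetic series spanning 0, 8, 16, 24, 32 and 40 h.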
The nature of assay [4]: A CellTox Green Cytotoxicity Assay to monitor cytotoxicity in HepG2 cells - 32 hour (AID 1224883). Also: nearly all actives have a fitted effect of over 50% in size. An outline of the steps: as §3
Assay [5] is described as follows: A CellTox Green Cytotoxicity Assay to monitor cytotoxicity in HEK293 cells - 8 hour (AID 1224884). Also: nearly all actives have a fitted effect of over 35% in size. The procedure, abridged: as §2
The nature of assay [6]: qHTS RealTime-Glo MT Cell Viability Assay in HepG2 cells - 16 hour (AID 1224885). Also: nearly all actives have a fitted effect of over 50% in size. An outline of the steps:
(§4)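 HepG2 cells (600/well) were dispensed with RealTime-Glo reagents, incubated 5 h at 37 °C, then treated with compounds in DMSO for up to 40 h. Nonlytic NanoLuc luminescence reflecting viable cells was read at each stated time point.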

Assay [7] in a line: qHTS RealTime-Glo MT Cell Viability Assay in HEK293 cells - 24 hour (AID 1224886). Also: nearly all actives have a fitted effect of over 50% in size. Also: potency is read from the fitted curve at half-maximal effect. The procedure, abridged: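 HEK293 cells seeded with NanoLuc/prosubstrate reagent, rested 5 h at 37 C, then dosed and kept at 37 C up to 40 h. Nonlytic real-time luminescence from viable cells read at 0, 8, 16, 24, 32 and 40 h.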
The nature of assay [8]: qHTS RealTime-Glo MT Cell Viability Assay in HEK293 cells - 8 hour (AID 1224887). Also: nearly all actives have a fitted effect of over 50% in size. Also: potency is read from the fitted curve at half-maximal effect. The procedure, abridged:
as §1

A short description of assay [9]: A CellTox Green Cytotoxicity Assay to monitor cytotoxicity in HEK293 cells - 16 hour (AID 1224888). Also: nearly all actives have a fitted effect of over 35% in size. An outline of the steps: as §2
The nature of assay [10]: qHTS RealTime-Glo MT Cell Viability Assay in HepG2 cells - 0 hour (AID 1224889). Also: nearly all actives have a fitted effect of over 50% in size. The procedure, abridged:
as §4

Assay [11] is described as follows: A CellTox Green Cytotoxicity Assay to monitor cytotoxicity in HepG2 cells - 8 hour (AID 1224890). Also: nearly all actives have a fitted effect of over 45% in size. The procedure, abridged:
as §3

Assay [12] can be described thus: qHTS assay to identify small molecule antagonists of the estrogen receptor alpha (ER-alpha) signaling pathway using the BG1 cell line in the presence of 0.1 nM 17-beta-estradiol - cell viability counter screen (AID 1259241). Also: nearly all actives have a fitted effect of over 40% in size. An outline of the steps: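 VM7Luc4E2 cells (endogenous full-length ER-alpha, 4xERE-luciferase), cultured 5 days in charcoal-stripped serum, exposed to compounds with 0.1 nM 17beta-estradiol (final) for 22 hr at 37C. Viability read in same wells as live-cell protease fluorescence after 30 min.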

Assay [13] in a line: qHTS assay to identify small molecule antagonists of the androgen receptor (AR) signaling pathway using the MDA cell line in the presence of 0.5 nM R1881 - cell viability counter screen (AID 1259242). Also: nearly all actives have a fitted effect of over 45% in size. An outline of the steps:
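Cells seeded at 3,000/well and allowed 5 hr at 37C, 0% CO2 before compound transfer and R1881 (0.5 nM final) addition; 16 hr later, live-cell protease fluorescence indicated cytotoxicity.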

Assay [14] in a line: qHTS assay to identify small molecule HDAC inhibitors (AID 1259364).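 Also: wild-type HCT-116 cells with endogenous class I/II HDAC activity; top concentration of the series differs between compounds; nearly all actives have a fitted effect of over 45% in size.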 The procedure, abridged: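 HCT-116 wt cells, 1,500/well, overnight attach. Compounds (DMSO) 2 h, 37 °C. HDAC-Glo I/II, 30 min RT. Luminescence.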
Assay [15] is described as follows: qHTS assay to identify small molecule HDAC inhibitors - cell viability counter screen (AID 1259365). An outline of the steps:
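Wild-type HCT-116 cells, 1,500/well, cultured overnight, then compound-treated 2 h at 37 C. Viability measured as ATP luminescence with CellTiter-Glo after 30 min at room temperature.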

A short description of assay [16]: qHTS assay to identify small molecule agonists of the sonic hedgehog signaling (Shh) pathway - cell viability counter screen (AID 1259366). Also: nearly all actives have a fitted effect of over 50% in size. The procedure, abridged: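 NIH/3T3-derived Gli1-Luc reporter cells, 2,000 per well, received compound after 4 h and were treated about 23 h at 37C. Viability measured in the same wells by CellTiter-Fluor fluorescence after 1 h.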

A short description of assay [17]: qHTS assay to identify small molecule antagonists of the sonic hedgehog signaling (Shh) pathway - cell viability counter screen (AID 1259367). Also: nearly all actives have a fitted effect of over 55% in size. The procedure, abridged:
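Conditioned medium drove Shh signaling in 3T3 Gli1-Luc cells exposed to compounds at 37C and 5% CO2. Viability was determined from CellTiter-Fluor fluorescence, with reagent incubated 1 hr after 23 hr of treatment.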

A short description of assay [18]: qHTS assay to identify small molecule phospholipidosis (PLD) inducers (AID 1259344; active = well fitted curve in the direction sought with a large enough effect; an effect the other way counts as inactive or inconclusive). An outline of the steps: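 After 4 h attachment on collagen I, HepG2 cells were dosed with compound alongside LipidTOX Red, kept 24 h at 37 C, fixed, and imaged for lamellar phospholipid pits.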
The target in assay [19] is Estrogen receptor (Homo sapiens) (UniProt P03372). The assay is described as follows: qHTS assay to identify small molecule antagonists of the estrogen receptor alpha (ER-alpha) signaling pathway using the BG1 cell line in the presence of 0.1 nM 17-beta-estradiol (AID 1259244). Also: nearly all actives have a fitted effect of over 50% in size. The procedure, abridged:
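Luciferase signal from VM7Luc4E2 ERE-reporter cells, co-dosed with test compound and 0.1 nM final 17beta-estradiol for 22 h, read with ONE-Glo.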

Chain of Estrogen receptor (Homo sapiens) (P03372 whole entry, looked up): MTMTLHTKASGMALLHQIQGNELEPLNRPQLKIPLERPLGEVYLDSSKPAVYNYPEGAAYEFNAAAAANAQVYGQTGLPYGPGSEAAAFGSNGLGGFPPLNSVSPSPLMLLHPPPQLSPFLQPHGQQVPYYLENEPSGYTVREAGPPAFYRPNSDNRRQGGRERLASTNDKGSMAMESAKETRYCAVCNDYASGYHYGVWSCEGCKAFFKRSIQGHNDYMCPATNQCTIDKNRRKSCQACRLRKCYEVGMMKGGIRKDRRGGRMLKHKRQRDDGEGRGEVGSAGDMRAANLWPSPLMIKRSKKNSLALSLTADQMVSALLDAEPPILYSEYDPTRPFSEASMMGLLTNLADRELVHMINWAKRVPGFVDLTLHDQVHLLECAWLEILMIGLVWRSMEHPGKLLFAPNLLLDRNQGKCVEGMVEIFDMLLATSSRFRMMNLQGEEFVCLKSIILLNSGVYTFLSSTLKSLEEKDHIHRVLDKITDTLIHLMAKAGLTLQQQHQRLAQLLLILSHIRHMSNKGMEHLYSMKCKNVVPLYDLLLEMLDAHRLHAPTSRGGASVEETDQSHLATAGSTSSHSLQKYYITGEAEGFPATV

On to `CC1COc2ccccc2N1C(=O)C(Cl)Cl` (stereo unspecified), for which the Potency entry in assay [1], in assay [2], in assay [3], in assay [4], in [5] and in [6] was “inactive” throughout. Also, the Potency entry in assay [7], in [8], in [9], in [10], in assay [11] and in assay [12] was “inactive” throughout. In addition, the Potency entry in [13], in assay [14] and in [16] was “inactive” each time. Besides, the result in assay [15] was inactive.

Regarding `Oc1ccc2ccccc2c1`, the Potency result in assay [1], in assay [2], in assay [3], in assay [4], in assay [5] and in [6] was “inactive” each time. Also, the Potency result in assay [7], in assay [8], in assay [9], in assay [10], in assay [11] and in [12] was “inactive” in each case. For the same compound, the Potency entry in assay [13], in assay [14], in assay [16] and in assay [17] was “inactive” throughout. In addition, the compound was classed as inactive in assay [15].

As for `CC#C[C@]1(O)CC[C@H]2[C@@H]3CCC4=CC(=O)CCC4=C3[C@@H](c3ccc(N(C)C)cc3)C[C@@]21C`, the Potency entry in assay [1], in assay [2], in assay [3], in assay [4], in assay [5] and in assay [6] was “inactive” throughout. Besides, the Potency result in assay [9], in assay [10], in assay [11], in [12], in assay [13] and in [14] was “inactive” throughout. Further, the Potency entry in assay [16] and in [17] was “inactive” in each case. The Potency was 49 µM (active) in assay [7] and 43.6 µM (active) in assay [8]. Moreover, the compound was classed as inactive in assay [18] and in assay [15].

Regarding `COCC(=O)O`, the Potency result in [1], in assay [2], in assay [3], in [4], in [5] and in [6] was “inactive” each time. The Potency result in [7], in assay [8], in [9], in assay [10], in assay [11] and in assay [12] was “inactive” in each case. The Potency entry in assay [13], in [19], in assay [14], in assay [16] and in assay [17] was “inactive” throughout. Besides, the outcome in assay [15] was inactive.

Consider `CCCCCC/C=C/CCCCCCCC(=O)O`, for which the Potency result in assay [1], in assay [2], in assay [3], in assay [4], in [5] and in assay [6] was “inactive” throughout. Besides, the Potency entry in [7], in [8], in [9], in assay [10], in assay [11] and in assay [12] was “inactive” in each case. For the same compound, the Potency result in assay [13], in [19], in [14], in [16] and in assay [17] was “inactive” in each case. The result in assay [15] was inactive.

Consider `OCC#CCO`, for which the Potency entry in assay [1], in assay [2], in assay [3], in assay [4], in assay [5] and in assay [6] was “inactive” in each case. Also, the Potency entry in assay [7], in [8], in assay [9], in assay [10], in assay [11] and in assay [12] was “inactive” in each case. Also, the Potency entry in assay [13], in [14], in [16] and in assay [17] was “inactive” throughout. In addition, the result in [15] was inactive.

As to `OC[C@@H](O)[C@@H](O)[C@H](O)[C@@H](O)CO`, the Potency entry in [1], in [2], in assay [3], in assay [4], in [5] and in [6] was “inactive” throughout. Further, the Potency result in assay [7], in [8], in assay [9], in assay [10], in assay [11] and in assay [12] was “inactive” each time. Also, the Potency entry in assay [13], in assay [19], in assay [14], in assay [16] and in assay [17] was “inactive” each time. In addition, the outcome in assay [15] was inactive.

Take `CC1Cc2ccccc2N1NC(=O)c1ccc(Cl)c(S(N)(=O)=O)c1` (stereo unspecified): the Potency entry in assay [1], in assay [2], in assay [3], in assay [4], in assay [5] and in assay [6] was “inactive” throughout. Also, the Potency entry in [7], in assay [8], in assay [9], in [10], in [11] and in assay [12] was “inactive” in each case. The Potency entry in assay [13], in assay [19], in [14], in assay [16] and in [17] was “inactive” throughout. Besides, the result in assay [18] and in assay [15] was inactive.
